Data on 1 sequence can be found in article PMC7862700, “An all-to-all approach to the identification of sequence-specific readers for epigenetic DNA modifications on cytosine”.

Test in all cases: DAPPL (digital affinity profiling via proximity ligation, sequencing); 10 mM Tris-HCl pH 7.5, 50 mM NaCl, 1 mM DTT, 4% glycerol, room temperature, 30 min; GST-TFs on glutathione beads, 16-mer random dsDNA library, 0.1% formaldehyde crosslink after washing; high values mean tight binding
The target in one experiment is T1, FEV (Homo sapiens, UniProt Q99581 1-238).
T1 sequence: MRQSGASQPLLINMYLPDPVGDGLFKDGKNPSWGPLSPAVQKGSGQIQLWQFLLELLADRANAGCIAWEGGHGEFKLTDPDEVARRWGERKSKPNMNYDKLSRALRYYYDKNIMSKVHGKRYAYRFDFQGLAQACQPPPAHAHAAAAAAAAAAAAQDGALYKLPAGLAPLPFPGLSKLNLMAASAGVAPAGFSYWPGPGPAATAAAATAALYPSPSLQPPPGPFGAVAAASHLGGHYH
To be noted: protein: recombinant; tags: N-terminal GST; dsDNA, one strand shown. The method, boiled down:
(§1)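 Beads coated with glutathione captured GST-fused human transcription factors that had been expressed in yeast, and the factors were then given DNA barcodes and pooled with a tag-only sample. The pools were incubated with 200 nmole of a random double-stranded 16-mer DNA library in Tris/NaCl/DTT/glycerol buffer for 30 min at room temperature, washed, crosslinked with 0.1% formaldehyde and proximity-ligated with BsaI/T4 ligase at 37 °C for 1 h. PCR amplification and Illumina NextSeq500 sequencing came last. Binding signal is each hexamer's read frequency for a factor divided by its frequency for the tag-only sample.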

For a further experiment, the target named is ETV5 (Homo sapiens, UniProt P41161 1-510). Conditions: protein: recombinant; tags: N-terminal GST; dsDNA, one strand shown. A digest of the protocol: as §1
ETV5, sequence (P41161 whole entry): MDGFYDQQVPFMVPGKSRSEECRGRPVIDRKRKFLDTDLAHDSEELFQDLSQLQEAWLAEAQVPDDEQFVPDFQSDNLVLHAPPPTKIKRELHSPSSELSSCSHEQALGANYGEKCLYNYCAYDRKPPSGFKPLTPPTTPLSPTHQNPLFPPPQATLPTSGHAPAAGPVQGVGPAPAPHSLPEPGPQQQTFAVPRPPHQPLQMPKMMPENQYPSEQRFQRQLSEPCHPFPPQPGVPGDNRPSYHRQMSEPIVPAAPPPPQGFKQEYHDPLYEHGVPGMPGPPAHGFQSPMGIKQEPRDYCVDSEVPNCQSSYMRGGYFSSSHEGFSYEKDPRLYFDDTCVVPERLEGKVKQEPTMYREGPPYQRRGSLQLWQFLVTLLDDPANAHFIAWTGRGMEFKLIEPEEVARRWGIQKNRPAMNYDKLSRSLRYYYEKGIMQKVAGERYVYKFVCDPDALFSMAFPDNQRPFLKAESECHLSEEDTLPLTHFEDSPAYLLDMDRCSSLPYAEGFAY
In another experiment the target is HSF1 (Homo sapiens, UniProt Q00613 1-529). Conditions: protein: recombinant; tags: N-terminal GST; chain copies: 3; dsDNA, one strand shown. A digest of the protocol: as §1
HSF1, sequence (Q00613 whole entry): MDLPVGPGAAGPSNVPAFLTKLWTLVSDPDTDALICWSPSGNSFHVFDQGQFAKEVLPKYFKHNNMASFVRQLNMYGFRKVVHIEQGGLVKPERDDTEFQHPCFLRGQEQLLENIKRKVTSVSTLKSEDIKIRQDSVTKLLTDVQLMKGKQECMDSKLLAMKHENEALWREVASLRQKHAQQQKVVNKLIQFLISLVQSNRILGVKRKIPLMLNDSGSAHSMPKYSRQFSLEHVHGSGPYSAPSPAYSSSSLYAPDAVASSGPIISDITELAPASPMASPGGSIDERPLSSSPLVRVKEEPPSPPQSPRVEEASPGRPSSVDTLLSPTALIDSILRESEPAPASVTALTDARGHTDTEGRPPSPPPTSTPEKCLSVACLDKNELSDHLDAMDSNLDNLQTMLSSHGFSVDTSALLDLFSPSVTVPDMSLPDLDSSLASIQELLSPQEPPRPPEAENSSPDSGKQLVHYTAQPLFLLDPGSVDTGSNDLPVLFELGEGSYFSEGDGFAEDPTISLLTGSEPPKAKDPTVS
For a further experiment, the target named is T2, SPIC (Homo sapiens, UniProt Q8N5J4 1-248).
T2 sequence: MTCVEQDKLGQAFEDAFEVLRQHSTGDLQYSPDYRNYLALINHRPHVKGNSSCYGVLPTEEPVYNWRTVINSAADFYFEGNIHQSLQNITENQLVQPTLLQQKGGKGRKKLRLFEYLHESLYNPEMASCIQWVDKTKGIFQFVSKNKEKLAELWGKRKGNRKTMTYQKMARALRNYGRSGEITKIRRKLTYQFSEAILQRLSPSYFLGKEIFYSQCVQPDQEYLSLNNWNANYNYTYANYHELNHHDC
To be noted: protein: recombinant; tags: N-terminal GST; dsDNA, one strand shown. A digest of the protocol:
as §1

In the next experiment the target is ELF4 (Homo sapiens, UniProt Q99607 1-663). Conditions: protein: recombinant; tags: N-terminal GST; dsDNA, one strand shown. A digest of the protocol:
as §1

The target in another experiment is T3, ELK4 (Homo sapiens, UniProt P28324-2 1-405).
T3 sequence: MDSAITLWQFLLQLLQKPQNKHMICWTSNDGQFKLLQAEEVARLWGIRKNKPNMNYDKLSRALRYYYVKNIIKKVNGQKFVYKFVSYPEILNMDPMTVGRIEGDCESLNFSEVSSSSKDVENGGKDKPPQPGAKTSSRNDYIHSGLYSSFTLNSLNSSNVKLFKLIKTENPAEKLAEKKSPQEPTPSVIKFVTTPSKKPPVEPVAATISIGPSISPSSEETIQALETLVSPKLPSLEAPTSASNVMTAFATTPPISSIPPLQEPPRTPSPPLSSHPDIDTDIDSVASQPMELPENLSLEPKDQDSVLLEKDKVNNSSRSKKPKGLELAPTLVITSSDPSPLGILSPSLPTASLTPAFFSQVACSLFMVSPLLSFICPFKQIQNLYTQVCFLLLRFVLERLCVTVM
Conditions: protein: recombinant; tags: N-terminal GST; dsDNA, one strand shown. The method, boiled down: as §1

In another experiment the target is T4, ETV2 (Homo sapiens, UniProt O00321 1-342).
T4 sequence: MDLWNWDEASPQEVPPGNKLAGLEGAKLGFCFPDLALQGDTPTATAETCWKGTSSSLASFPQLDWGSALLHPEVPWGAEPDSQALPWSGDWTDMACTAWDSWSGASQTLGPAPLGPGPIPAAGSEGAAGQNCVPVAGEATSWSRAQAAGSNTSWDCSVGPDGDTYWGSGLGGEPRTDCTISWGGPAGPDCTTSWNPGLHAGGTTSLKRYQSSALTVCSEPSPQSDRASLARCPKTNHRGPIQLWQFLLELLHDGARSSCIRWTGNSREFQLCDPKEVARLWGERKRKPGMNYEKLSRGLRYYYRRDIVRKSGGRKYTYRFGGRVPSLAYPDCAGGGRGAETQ
Conditions: protein: recombinant; tags: N-terminal GST; dsDNA, one strand shown. A digest of the protocol: as §1

The target in the next experiment is T5, ELF3 (Homo sapiens, UniProt P78545 1-371).
T5 sequence: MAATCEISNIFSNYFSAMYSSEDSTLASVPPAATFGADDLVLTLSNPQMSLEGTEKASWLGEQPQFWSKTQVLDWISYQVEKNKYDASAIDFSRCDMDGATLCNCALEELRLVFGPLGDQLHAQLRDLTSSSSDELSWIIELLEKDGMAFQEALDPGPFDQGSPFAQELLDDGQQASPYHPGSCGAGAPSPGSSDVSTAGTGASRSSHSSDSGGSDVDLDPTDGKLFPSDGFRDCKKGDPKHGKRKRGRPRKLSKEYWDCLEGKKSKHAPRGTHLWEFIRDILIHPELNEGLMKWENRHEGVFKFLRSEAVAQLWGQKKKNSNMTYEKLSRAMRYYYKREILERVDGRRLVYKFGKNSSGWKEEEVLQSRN
To be noted: protein: recombinant; tags: N-terminal GST; dsDNA, one strand shown. The method, boiled down: as §1

The next experiment deals with CRX (Homo sapiens, UniProt O43186 1-299). Conditions: protein: recombinant; tags: N-terminal GST; dsDNA, one strand shown. The method, boiled down:
as §1

In another experiment the target is ETV1 (Homo sapiens, UniProt P50549 1-477). Conditions: protein: recombinant; tags: N-terminal GST; dsDNA, one strand shown. A digest of the protocol:
as §1

Another experiment has as its target T6, ERF (Homo sapiens, UniProt P50548 1-548).
T6 sequence: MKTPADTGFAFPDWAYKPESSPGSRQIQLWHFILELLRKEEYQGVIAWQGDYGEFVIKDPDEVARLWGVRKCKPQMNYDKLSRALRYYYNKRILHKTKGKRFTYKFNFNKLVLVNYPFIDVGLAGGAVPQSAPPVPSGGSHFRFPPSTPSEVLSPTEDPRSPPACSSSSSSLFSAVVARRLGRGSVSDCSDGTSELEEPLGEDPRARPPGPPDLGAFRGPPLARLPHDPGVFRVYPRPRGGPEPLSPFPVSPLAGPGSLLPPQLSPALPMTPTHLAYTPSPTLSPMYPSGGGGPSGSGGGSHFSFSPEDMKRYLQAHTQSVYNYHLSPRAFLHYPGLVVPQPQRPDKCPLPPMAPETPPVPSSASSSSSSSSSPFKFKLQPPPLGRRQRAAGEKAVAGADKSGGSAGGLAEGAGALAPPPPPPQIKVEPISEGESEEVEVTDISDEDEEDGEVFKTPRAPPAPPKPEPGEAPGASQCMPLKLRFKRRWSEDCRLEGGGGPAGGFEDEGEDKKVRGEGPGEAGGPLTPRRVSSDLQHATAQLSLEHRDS
To be noted: protein: recombinant; tags: N-terminal GST; dsDNA, one strand shown. A digest of the protocol: as §1

The next experiment addresses T7, ETV3L (Homo sapiens, UniProt Q6ZN32 1-361).
T7 sequence: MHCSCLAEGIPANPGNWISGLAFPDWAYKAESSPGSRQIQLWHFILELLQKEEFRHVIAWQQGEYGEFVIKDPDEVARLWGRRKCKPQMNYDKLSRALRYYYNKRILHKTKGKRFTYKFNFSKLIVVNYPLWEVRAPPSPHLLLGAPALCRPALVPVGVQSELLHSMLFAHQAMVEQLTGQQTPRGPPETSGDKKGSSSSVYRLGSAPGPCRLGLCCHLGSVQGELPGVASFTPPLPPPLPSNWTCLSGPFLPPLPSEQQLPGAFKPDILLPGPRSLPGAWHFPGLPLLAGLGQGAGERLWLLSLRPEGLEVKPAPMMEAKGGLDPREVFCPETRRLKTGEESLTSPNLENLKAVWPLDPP
Conditions: protein: recombinant; tags: N-terminal GST; dsDNA, one strand shown. A digest of the protocol:
as §1

The next experiment concerns the target T8, ETS2 (Homo sapiens, UniProt P15036 1-469).
T8 sequence: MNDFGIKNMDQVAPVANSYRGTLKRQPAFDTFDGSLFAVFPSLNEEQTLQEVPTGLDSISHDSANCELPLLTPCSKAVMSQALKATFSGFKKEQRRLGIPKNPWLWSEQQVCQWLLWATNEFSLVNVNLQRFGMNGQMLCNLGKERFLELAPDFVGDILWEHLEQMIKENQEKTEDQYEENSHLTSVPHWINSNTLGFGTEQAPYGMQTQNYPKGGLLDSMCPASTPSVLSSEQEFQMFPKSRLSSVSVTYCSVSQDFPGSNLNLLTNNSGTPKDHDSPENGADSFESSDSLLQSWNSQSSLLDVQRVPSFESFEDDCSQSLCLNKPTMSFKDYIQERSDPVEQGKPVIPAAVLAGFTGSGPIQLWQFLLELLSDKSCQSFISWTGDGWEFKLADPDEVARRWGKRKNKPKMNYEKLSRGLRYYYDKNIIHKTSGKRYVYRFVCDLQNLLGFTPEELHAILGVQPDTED
To be noted: protein: recombinant; tags: N-terminal GST; dsDNA, one strand shown. The method, boiled down:
as §1

For another experiment, the target named is T9, SPDEF (Homo sapiens, UniProt O95238 1-335).
T9 sequence: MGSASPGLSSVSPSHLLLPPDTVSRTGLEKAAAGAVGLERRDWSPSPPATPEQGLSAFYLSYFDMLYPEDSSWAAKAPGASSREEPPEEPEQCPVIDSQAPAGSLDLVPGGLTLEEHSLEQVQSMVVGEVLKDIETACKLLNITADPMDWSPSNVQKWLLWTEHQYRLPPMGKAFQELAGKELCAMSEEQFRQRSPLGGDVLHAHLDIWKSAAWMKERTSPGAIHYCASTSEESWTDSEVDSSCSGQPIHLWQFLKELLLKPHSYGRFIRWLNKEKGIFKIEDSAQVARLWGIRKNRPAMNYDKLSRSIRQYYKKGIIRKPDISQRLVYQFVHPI
To be noted: protein: recombinant; tags: N-terminal GST; dsDNA, one strand shown. A digest of the protocol:
as §1

In a further experiment the target is T10, ETV7 (Homo sapiens, UniProt Q9Y603 1-341).
T10 sequence: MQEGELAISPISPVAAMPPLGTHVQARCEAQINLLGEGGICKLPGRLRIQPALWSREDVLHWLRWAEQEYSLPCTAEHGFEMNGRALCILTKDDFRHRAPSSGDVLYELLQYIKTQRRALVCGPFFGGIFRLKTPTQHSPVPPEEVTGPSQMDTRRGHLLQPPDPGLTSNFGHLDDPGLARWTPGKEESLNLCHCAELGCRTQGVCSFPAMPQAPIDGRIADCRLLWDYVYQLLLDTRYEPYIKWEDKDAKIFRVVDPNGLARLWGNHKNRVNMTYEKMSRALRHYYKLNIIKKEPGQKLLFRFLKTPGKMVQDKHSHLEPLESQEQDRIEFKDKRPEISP
Conditions: protein: recombinant; tags: N-terminal GST; dsDNA, one strand shown. A digest of the protocol:
as §1

Another experiment has as its target T11, ELF5 (Homo sapiens, UniProt Q9UKW6-2 1-255).
T11 sequence: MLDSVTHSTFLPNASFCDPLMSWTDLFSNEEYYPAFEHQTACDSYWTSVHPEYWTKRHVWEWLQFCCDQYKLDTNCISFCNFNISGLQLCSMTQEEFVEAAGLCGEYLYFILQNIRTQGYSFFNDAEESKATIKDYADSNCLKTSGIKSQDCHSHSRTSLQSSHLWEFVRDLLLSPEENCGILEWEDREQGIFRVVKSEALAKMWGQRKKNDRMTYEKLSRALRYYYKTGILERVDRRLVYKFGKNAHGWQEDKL
To be noted: protein: recombinant; tags: N-terminal GST; dsDNA, one strand shown. The method, boiled down: as §1

The target in a further experiment is T12, ETV3 (Homo sapiens, UniProt P41162-2 1-143).
T12 sequence: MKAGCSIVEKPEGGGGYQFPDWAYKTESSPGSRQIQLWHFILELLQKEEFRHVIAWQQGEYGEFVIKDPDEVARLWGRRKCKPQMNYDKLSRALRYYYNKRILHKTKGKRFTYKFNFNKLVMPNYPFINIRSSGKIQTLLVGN
To be noted: protein: recombinant; tags: N-terminal GST; dsDNA, one strand shown. A digest of the protocol: as §1

Another experiment addresses ETV6 (Homo sapiens, UniProt P41212 1-452). To be noted: protein: recombinant; tags: N-terminal GST; dsDNA, one strand shown. The method, boiled down:
as §1

CRX, sequence (O43186 whole entry): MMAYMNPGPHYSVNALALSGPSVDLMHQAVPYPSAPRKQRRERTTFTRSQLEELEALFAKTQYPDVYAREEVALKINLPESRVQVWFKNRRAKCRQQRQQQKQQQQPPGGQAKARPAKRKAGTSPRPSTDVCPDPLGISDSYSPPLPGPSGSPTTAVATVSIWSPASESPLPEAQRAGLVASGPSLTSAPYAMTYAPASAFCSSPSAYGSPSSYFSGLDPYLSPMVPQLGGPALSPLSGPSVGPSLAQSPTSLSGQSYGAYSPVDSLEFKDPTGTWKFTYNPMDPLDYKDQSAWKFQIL
ETV6, sequence (P41212 whole entry): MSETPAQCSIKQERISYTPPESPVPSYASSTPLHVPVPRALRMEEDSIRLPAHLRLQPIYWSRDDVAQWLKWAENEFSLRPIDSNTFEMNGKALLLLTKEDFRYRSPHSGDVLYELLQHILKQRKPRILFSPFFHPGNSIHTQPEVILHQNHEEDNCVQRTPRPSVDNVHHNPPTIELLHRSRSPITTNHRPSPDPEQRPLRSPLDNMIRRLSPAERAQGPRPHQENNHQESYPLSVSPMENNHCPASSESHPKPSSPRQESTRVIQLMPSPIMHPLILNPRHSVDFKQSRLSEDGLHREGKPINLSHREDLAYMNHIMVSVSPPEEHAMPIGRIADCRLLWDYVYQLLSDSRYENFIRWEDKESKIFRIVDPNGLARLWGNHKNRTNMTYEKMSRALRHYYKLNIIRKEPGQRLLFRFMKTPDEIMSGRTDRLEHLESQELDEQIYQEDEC
ELF4, sequence (Q99607 whole entry): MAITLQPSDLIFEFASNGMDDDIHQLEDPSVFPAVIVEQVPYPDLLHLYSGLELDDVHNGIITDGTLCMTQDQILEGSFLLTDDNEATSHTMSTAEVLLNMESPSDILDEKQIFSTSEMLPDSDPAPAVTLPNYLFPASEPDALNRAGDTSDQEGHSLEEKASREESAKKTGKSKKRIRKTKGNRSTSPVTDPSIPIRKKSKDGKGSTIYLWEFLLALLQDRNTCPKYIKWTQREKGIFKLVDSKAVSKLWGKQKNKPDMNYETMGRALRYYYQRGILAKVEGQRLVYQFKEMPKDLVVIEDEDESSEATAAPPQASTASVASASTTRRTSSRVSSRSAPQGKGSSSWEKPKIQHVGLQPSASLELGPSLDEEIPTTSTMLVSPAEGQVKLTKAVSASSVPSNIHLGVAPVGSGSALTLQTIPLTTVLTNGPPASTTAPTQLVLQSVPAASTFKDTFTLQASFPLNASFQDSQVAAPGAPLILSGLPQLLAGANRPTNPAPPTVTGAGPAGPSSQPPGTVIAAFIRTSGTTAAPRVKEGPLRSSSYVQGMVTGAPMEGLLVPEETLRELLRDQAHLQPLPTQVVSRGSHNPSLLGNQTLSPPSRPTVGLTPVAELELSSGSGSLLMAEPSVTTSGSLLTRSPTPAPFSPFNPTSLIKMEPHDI
ETV1, sequence (P50549 whole entry): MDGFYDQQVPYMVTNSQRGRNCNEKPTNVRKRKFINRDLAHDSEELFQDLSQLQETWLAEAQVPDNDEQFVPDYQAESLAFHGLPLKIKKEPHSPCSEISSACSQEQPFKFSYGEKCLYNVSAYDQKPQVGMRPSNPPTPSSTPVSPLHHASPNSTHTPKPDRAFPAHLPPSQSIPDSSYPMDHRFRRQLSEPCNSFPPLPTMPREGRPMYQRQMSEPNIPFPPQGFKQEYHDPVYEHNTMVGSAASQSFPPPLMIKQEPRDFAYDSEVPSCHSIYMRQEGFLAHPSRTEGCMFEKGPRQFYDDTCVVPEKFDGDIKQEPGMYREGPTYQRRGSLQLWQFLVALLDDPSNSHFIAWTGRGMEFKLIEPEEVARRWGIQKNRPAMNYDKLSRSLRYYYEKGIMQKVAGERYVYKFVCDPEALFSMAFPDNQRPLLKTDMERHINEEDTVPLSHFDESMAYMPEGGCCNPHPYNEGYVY

For the sequence TTATTT, the binding signal with FEV is 1.41 fold enrichment (6-mer frequency, TF over GST control); in the experiment with ETV5 it was 1.47 fold enrichment (6-mer frequency, TF over GST control); in the experiment with HSF1 it was 1.64 fold enrichment (6-mer frequency, TF over GST control); in the experiment with SPIC it was 1.48 fold enrichment (6-mer frequency, TF over GST control); with ELF4 it was 1.32 fold enrichment (6-mer frequency, TF over GST control); with ELK4 it was 1.43 fold enrichment (6-mer frequency, TF over GST control). For the same sequence, the binding signal is 1.26 fold enrichment (6-mer frequency, TF over GST control) with ETV2; 1.55 fold enrichment (6-mer frequency, TF over GST control) with ELF3; 2.43 fold enrichment (6-mer frequency, TF over GST control) with CRX; 1.52 fold enrichment (6-mer frequency, TF over GST control) with ETV1; 1.26 fold enrichment (6-mer frequency, TF over GST control) with ERF; 1.38 fold enrichment (6-mer frequency, TF over GST control) with ETV3L. In addition, the binding signal with ETS2 was 1.41 fold enrichment (6-mer frequency, TF over GST control); with SPDEF, 1.19 fold enrichment (6-mer frequency, TF over GST control); in the experiment with ETV7, 1.46 fold enrichment (6-mer frequency, TF over GST control); with ELF5, 1.43 fold enrichment (6-mer frequency, TF over GST control); in the experiment with ETV3, 1.41 fold enrichment (6-mer frequency, TF over GST control); in the experiment with ETV6, 1.4 fold enrichment (6-mer frequency, TF over GST control).
